This note sets out measurements from PubChem BioAssay.

Each structure is given as a SMILES string. Inconclusive results are not listed. Activity calls are given as the source filed them.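 Rule for the calls, unless noted: active = normalized viability below 100% at a tested concentration; inactive = the rest.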

Assay [1] is described as follows: growth inhibition of DIPG glioma cells, dose response, cell-based, SU-DIPG-XVII, MIPE5.0, CellTiter-Glo, qHTS (AID 1347060; cut-off not given, nearly all actives have AC50 up to about 26 µM;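 note: cells exposed to compound for 48 hours before viability readout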). As to conditions: SU-DIPG-XVII viability, CellTiter-Glo ATP luminescence. A general note: Cellular ATP, detected with luciferase, serves as a proxy for viable cell number.
Assay [2] can be described thus: growth inhibition of DIPG glioma cells, dose response, cell-based, SU-DIPG-XIII, MIPE4.0, CellTiter-Glo, qHTS (AID 1347061; cut-off not given, nearly all actives have AC50 up to about 37 µM;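 note: cells exposed to compound for 48 hours before readout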). Conditions: SU-DIPG-XIII viability, CellTiter-Glo ATP luminescence.
A short description of assay [3]: growth inhibition of DIPG glioma cells, dose response, cell-based, JHH-DIPG-1, MIPE4.0, CellTiter-Glo, qHTS (AID 1347062; cut-off not given, nearly all actives have AC50 up to about 27 µM;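 note: cells exposed to compound for two days before readout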). Conditions: JHH-DIPG-1 viability, CellTiter-Glo ATP luminescence.
Assay [4] in a line: growth inhibition of DIPG glioma cells, dose response, cell-based, SU-DIPG-IV, MIPE4.0, CellTiter-Glo, qHTS (AID 1347063; cut-off not given, nearly all actives have AC50 up to about 30 µM;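 note: compound exposure lasted 48 hours before the viability readout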). Conditions: SU-DIPG-IV viability, CellTiter-Glo ATP luminescence.
Assay [5] can be described thus: growth inhibition of DIPG glioma cells, dose response, cell-based, SU-DIPG-XIII, MIPE5.0, CellTiter-Glo, qHTS (AID 1347064; cut-off not given, nearly all actives have AC50 up to about 23 µM;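 note: cells exposed to compound for 48 hours before the viability read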). As to conditions: SU-DIPG-XIII viability, CellTiter-Glo ATP luminescence.
Assay [6] is described as follows: viability loss in pontine glioma line – cell-based, SU-DIPG-XXV, MIPE5.0, CellTiter-Glo, qHTS, dose response (AID 1347065; cut-off not given, nearly all actives have AC50 up to about 26 µM;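 note: cells exposed to compound for 48 hours before ATP readout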). As to conditions: CellTiter-Glo ATP luminescence.
Assay [7] in a line: SU-DIPG-VI glioma cell viability, MIPE4.0 library, CellTiter-Glo luminescence, qHTS (AID 1347066; cut-off not given, nearly all actives have AC50 up to about 30 µM;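 note: cells exposed to compound for 48 hours before readout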). As to conditions: CellTiter-Glo ATP luminescence.
A short description of assay [8]: JHH-DIPG-1 glioma cell viability, MIPE5.0 library, CellTiter-Glo luminescence, qHTS (AID 1347067; cut-off not given, nearly all actives have AC50 up to about 26 µM;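 note: cells exposed to compound for 48 hours before readout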). As to conditions: JHH-DIPG-1 glioma viability, CellTiter-Glo ATP luminescence.
Assay [9] can be described thus: SU-DIPG-XXV glioma cell viability, MIPE5.0 library, qHTS (AID 1347068; cut-off not given, nearly all actives have IC50 up to about 30 µM;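 for IC50: cells exposed to compound for 48 hours before viability readout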). For orientation: In qHTS, concentration-response curves come from the screen itself.
Assay [10] is described as follows: sensitizers of A549 cells to miR-34 induction, primary screen, imaging, A549 dox-inducible miR-34, nuclei and caspase counts (AID 1347080;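 active = compounds whose cell count with miR-34 switched on is under 0.7 times the count with it off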). Conditions: A549 miR-34 inducible, Hoechst nuclei count, 48 h.
The nature of assay [11]: modifiers of HSF1 nuclear foci, imaging, Selleck Cancer Library (AID 1347162; in the data active = plate-normalised HSF1 focus index below about 0.46). As to conditions: human cells, at 10 µM; SSMD: measured here: HSF1 foci SSMD mean; cell count: measured here: cell number; plate-normalised HSF1 focus index: stronger effect = lower value.
The nature of assay [12]: survival rescue of mitochondrial mutant cells in low glucose, primary screen, MELAS cybrids, Rieske KO mouse fibroblasts, CellTiter-Glo (AID 1508586;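 active = mean z-score across replicates of 1.96 or higher in either the MELAS or the Rieske mutant cell line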;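 note: z relative to plate mean and SD of compound and empty wells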).
Assay [13] in a line: ovarian cancer cell viability with rucaparib, profiling panel, oncology-focused library, rucaparib conditional (AID 1508598). Conditions: patient-derived ovarian cancer cells, CellTiter-Glo viability, 144 h, stronger effect = lower value.

By AC50 is commonly meant the midpoint of the concentration-response curve, whichever way the signal moves. A word on the IC50: it is the concentration at which inhibition is half-maximal. On to `COc1cccc2nc(-c3cccs3)nc(NN3C(=O)C=C(C)C3=O)c12`, for which the AC50 in [1] is 833 nM (active); in assay [2], 10500 nM (active); in assay [3], 16600 nM (active); in assay [4], 296 nM (active); in assay [5] it was 2090 nM (active); in assay [6] it was 1660 nM (active). Moreover, the AC50 in [7] was 3720 nM (active); in assay [8], 2350 nM (active). Further, the IC50 in assay [9] is 7420 nM (active).
Take `O=C1NC(=O)/C(=C/c2ccc3nccc(-c4ccncc4)c3c2)S1`: the AC50 in [1] was 1180 nM (active); in [2], 743 nM (active); in assay [3], 1050 nM (active); in assay [4], 83.3 nM (active); in assay [5], 1480 nM (active); in assay [6], 468 nM (active). The AC50 in assay [7] was 264 nM (active); in [8], 1480 nM (active). Besides, the IC50 in assay [9] was 1320 nM (active).
On to `CC1=C(CO)C(=O)O[C@@H]([C@@H](C)[C@H]2CC[C@H]3[C@@H]4C[C@H]5O[C@]56[C@@H](O)C=CC(=O)[C@]6(C)[C@H]4CC[C@]23C)C1`, for which the AC50 is 1480 nM (active) in [1]; 1870 nM (active) in assay [2]; 1180 nM (active) in [3]; 332 nM (active) in assay [4]; 1050 nM (active) in assay [5]; 1480 nM (active) in assay [6]. Also, the AC50 in assay [7] was 743 nM (active); in [8] it was 1320 nM (active). The IC50 in assay [9] is 2350 nM (active).
Regarding `CC(=O)NCC(=O)N1[C@@H]2CC[C@H]1c1ccc(Nc3ncc(C(F)(F)F)c(NC4CCC4)n3)cc12`, the AC50 was 417 nM (active) in [1]; 1660 nM (active) in assay [2]; 5900 nM (active) in [3]; 1870 nM (active) in assay [4]; 661 nM (active) in assay [5]; 186 nM (active) in [6]. In addition, the AC50 in assay [7] is 2640 nM (active); in [8] it was 1860 nM (active). Further, the IC50 in [9] is 833 nM (active).
For orientation: viability means a read-out of living cells in per cent, often relative to untreated cells. On to `CCNC(=O)c1noc(-c2cc(C(C)C)c(O)cc2O)c1-c1ccc(CN2CCOCC2)cc1`, for which the AC50 is 16.6 nM (active) in [1]; 105 nM (active) in assay [2]; 74.3 nM (active) in assay [3]; 52.6 nM (active) in [4]; 33.2 nM (active) in [5]; 11.8 nM (active) in [6]. For the same compound, the AC50 in [7] was 4690 nM (active); in assay [8], 20.9 nM (active). Besides, the compound was classed as inactive in assay [9]. The fold change is 1.03 (inactive) in assay [10] (stronger effect = lower value, cell number ratio, induced over uninduced) and 0.796 in assay [10] (measured here: relative caspase fold change +Dox/-Dox). For the same compound, the cell count in [10] (measured here: total cells with miR-34 induction, stronger effect = lower value) turned out to be 1340; in assay [10] (measured here: total cells without miR-34 induction), 1290; in assay [11] it was 7410. In [11], the SSMD turned out to be 2.25. For the same compound, the plate-normalised HSF1 focus index in assay [11] was 1.08 (inactive). In addition, the z-score in assay [12] (MELAS cybrid survival, CellTiter-Glo 48 h, stronger effect = higher value) is 2.88 (active); in assay [12] (Rieske KO mouse fibroblast survival, CellTiter-Glo 72 h), 0.0253. The viability in [13] (at 0.000305 µM, OCI-C5x cells, with rucaparib 10 µM, 100% = cells with rucaparib alone) was 136% (inactive); in assay [13] (at 0.000305 µM, OCI-C5x cells, without rucaparib), 129% (inactive); in assay [13] (at 0.000305 µM, OCI-P5x cells, with rucaparib 20 µM, 100% = cells with rucaparib alone), 98% (active); in [13] (at 0.000305 µM, OCI-P5x cells, without rucaparib), 112% (inactive); in [13] (at 0.00122 µM, OCI-C5x cells, with rucaparib 10 µM, 100% = cells with rucaparib alone), 131% (inactive); in assay [13] (at 0.00122 µM, OCI-C5x cells, without rucaparib), 137% (inactive). Also, the viability in assay [13] (at 0.00122 µM, OCI-P5x cells, with rucaparib 20 µM, 100% = cells with rucaparib alone) was 69.1% (active); in assay [13] (at 0.00122 µM, OCI-P5x cells, without rucaparib), 97.9% (active); in [13] (at 0.00488 µM, OCI-C5x cells, with rucaparib 10 µM, 100% = cells with rucaparib alone) it was 29.2% (active); in [13] (at 0.00488 µM, OCI-C5x cells, without rucaparib), 12.3% (active); in assay [13] (at 0.00488 µM, OCI-P5x cells, with rucaparib 20 µM, 100% = cells with rucaparib alone), 13.9% (active); in [13] (at 0.00488 µM, OCI-P5x cells, without rucaparib) it was 5.95% (active). The viability in [13] (at 0.0195 µM, OCI-C5x cells, with rucaparib 10 µM, 100% = cells with rucaparib alone) was 9.68% (active); in [13] (at 0.0195 µM, OCI-C5x cells, without rucaparib), 9.96% (active); in [13] (at 0.0195 µM, OCI-P5x cells, with rucaparib 20 µM, 100% = cells with rucaparib alone), 6.4% (active); in assay [13] (at 0.0195 µM, OCI-P5x cells, without rucaparib) it was 4.69% (active); in [13] (at 0.0781 µM, OCI-C5x cells, with rucaparib 10 µM, 100% = cells with rucaparib alone) it was 9.48% (active); in [13] (at 0.0781 µM, OCI-C5x cells, without rucaparib), 9.56% (active). Also, the viability in [13] (at 0.0781 µM, OCI-P5x cells, with rucaparib 20 µM, 100% = cells with rucaparib alone) is 6.42% (active); in assay [13] (at 0.0781 µM, OCI-P5x cells, without rucaparib), 4.47% (active); in assay [13] (at 0.313 µM, OCI-C5x cells, with rucaparib 10 µM, 100% = cells with rucaparib alone), 8.98% (active); in assay [13] (at 0.313 µM, OCI-C5x cells, without rucaparib), 9.43% (active); in [13] (at 0.313 µM, OCI-P5x cells, with rucaparib 20 µM, 100% = cells with rucaparib alone), 5.55% (active); in assay [13] (at 0.313 µM, OCI-P5x cells, without rucaparib), 3.94% (active). The viability in [13] (at 1.25 µM, OCI-C5x cells, with rucaparib 10 µM, 100% = cells with rucaparib alone) was 10.6% (active); in [13] (at 1.25 µM, OCI-C5x cells, without rucaparib), 9.54% (active); in assay [13] (at 1.25 µM, OCI-P5x cells, with rucaparib 20 µM, 100% = cells with rucaparib alone) it was 4.83% (active); in assay [13] (at 1.25 µM, OCI-P5x cells, without rucaparib), 3.83% (active); in assay [13] (at 5 µM, OCI-C5x cells, with rucaparib 10 µM, 100% = cells with rucaparib alone) it was 9.11% (active); in assay [13] (at 5 µM, OCI-C5x cells, without rucaparib) it was 9.15% (active). Also, the viability in assay [13] (at 5 µM, OCI-P5x cells, with rucaparib 20 µM, 100% = cells with rucaparib alone) is 3.61% (active); in assay [13] (at 5 µM, OCI-P5x cells, without rucaparib) it was 2.59% (active).
